Source: PubChem BioAssay (NCATS)
Values joined by “and” are separate entries in the source; they are usually repeats but may differ in a detail not shown here. Identical values can stand only once. Records with an inconclusive call do not appear. Entries that show only a call come without a potency. Unmarked numbers belong to inactive results. Active and inactive are the calls of the source. The call rests on the fitted dose curve; in most records, active means well fitted inhibition curve with a large enough effect; inconclusive means small, poorly fitted or top-dose-only effect; inactive means flat fitted curve, though single readings scatter.

Tests used:
TAB109 = experiment: qHTS profiling for inhibitors of Plasmodium falciparum proliferation (AID 504749); further: potency means the concentration at half of the fitted maximal effect; conditions: P. falciparum in erythrocytes, SYBR Green DNA, 72 h; series mostly up to 28.7 µM
Outline: (§1)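 Fluorescence of SYBR Green-bound parasite DNA, read at 485/535 nm, served as the growth measure. Infected erythrocytes were cultured with compound 72 h; artemisinin (0.29 uM) and DMSO wells defined the normalization range.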

TAB113 = experiment: as above; conditions: P. falciparum in erythrocytes, SYBR Green DNA, 72 h; series mostly up to 28.7 µM
Outline: as §1

TAB165 = experiment: as above; conditions: P. falciparum in erythrocytes, SYBR Green DNA, 72 h; series mostly up to 28.7 µM
Outline: as §1

W2 = experiment: as above; conditions: P. falciparum in erythrocytes, SYBR Green DNA, 72 h; series mostly up to 28.7 µM
Outline: as §1

CRL-7250 = normal cell line; experiment: Cytotoxic Profiling of Annotated Libraries Using Quantitative High-Throughput Screening (AID 1296008); conditions: Five cell lines viability, CellTiter-Glo ATP luminescence, 48-72 h; max response: hits give low values; further: potency means the concentration at half of the fitted maximal effect
Outline: (§2)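 Compounds were pin-transferred onto cells and incubated 48 or 72 hr at 37 degree Celsius, 95% humidity. CellTiter-Glo was added, plates sat 10 min at room temperature, then ATP-coupled luminescence was imaged as the viability read-out.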

HEK293 = experiment: as above; conditions: Five cell lines viability, CellTiter-Glo ATP luminescence, 48-72 h; max response: hits give low values
Outline: as §2

HaCat [1] = experiment: as above; conditions: Five cell lines viability, CellTiter-Glo ATP luminescence, 48-72 h; max response: hits give low values
Outline: as §2

KB-3-1 = experiment: as above; conditions: Five cell lines viability, CellTiter-Glo ATP luminescence, 48-72 h; max response: hits give low values
Outline: as §2

NIH3T3 = experiment: as above; conditions: Five cell lines viability, CellTiter-Glo ATP luminescence, 48-72 h; max response: hits give low values
Outline: as §2

HACAT [2] = experiment: qHTS assay to identify novel small-molecules to repurpose for Merkel cell carcinoma treatment (AID 1296009); conditions: MCC and control cell lines, CellTiter-Glo viability, 72 h; at 44.8 µM (top of the series) unless noted
Outline: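 Luminescence from CellTiter-Glo, read 10 min after addition at room temperature, reported viability following a 72 hr, 37 degree celsius treatment with NPC or MIPE compounds in titration; values normalized to plate controls.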
Further: nearly all actives have a fitted effect of over 60% in size.

Row | Structure (SMILES) | Potency (TAB109) | Potency (TAB113) | Potency (TAB165) | Potency (W2) | max response (CRL-7250) | outcome (HEK293) | outcome (HaCat [1]) | max response (KB-3-1) | max response (NIH3T3) | outcome (HACAT [2]) | outcome (NIH3T3) | outcome (CRL-7250) | max response (HEK293) [%] | max response (HaCat [1]) [%] | Potency (HEK293) | Potency (HaCat [1]) | Potency (NIH3T3)
1 | O=C1NS(=O)(=O)c2ccccc21 | inactive | inactive | inactive | inactive | -9.05% | inactive | inactive | 20.6% | -6% | inactive |  |  |  |  |  |  | 
2 | CCN(CC)CCNC(C(=O)OCCC(C)C)c1ccccc1 (stereo unspecified) |  |  | 10 µM (active) | 4.78 µM (active) | 1.18% | inactive | inactive | 11.9% |  | inactive | inactive |  |  |  |  |  | 
3 | O=C(O)c1ccccc1-c1ccc(C(F)(F)F)cc1 | inactive | inactive | inactive | inactive |  | inactive | inactive | -5.64% | -3.57% | inactive |  | inactive |  |  |  |  | 
4 | Cc1cc2c(cc1S(N)(=O)=O)S(=O)(=O)CCC2 | inactive | inactive | inactive | inactive | -3.17% | inactive | inactive | -2.22% | -4.64% | inactive |  |  |  |  |  |  | 
5 | COc1ccc(S(=O)(=O)Nc2nnc(CC(C)C)s2)cc1 | inactive | inactive | inactive | inactive | 0.202% |  |  | -8.69% and 6.78% | -3.07% |  |  |  | -9.93 | -5.69 |  |  | 
6 | CC1(C)CO[C@@H](CC(=O)O)CN1 | inactive | inactive | inactive | inactive |  | inactive | inactive | 9.26% | -2.92% | inactive |  | inactive |  |  |  |  | 
7 | Nc1ccc(S(=O)(=O)NC(=O)c2ccccc2)cc1 | inactive | inactive | inactive | inactive | -4.44% | inactive | inactive | 18.9% | -0.704% | inactive |  |  |  |  |  |  | 
8 | COc1ccc2c(c1)C(=O)N(CCc1ccc(S(=O)(=O)NC(=O)NC3CCCCC3)cc1)C(=O)C2(C)C | inactive | inactive | inactive | inactive | 2.02% and -12.3% |  |  | 7.8% and -5.8% | -19.1% and -11.5% |  |  |  | -11 | 4.11 |  |  | 
9 | CC(=O)CCC(=O)O | inactive | inactive | inactive | inactive | -8.02% | inactive | inactive | 2.58% |  | inactive | inactive |  |  |  |  |  | 
10 | CC(O)CN(CCN(CC(C)O)CC(C)O)CC(C)O (stereo unspecified) | inactive | inactive | inactive | inactive | 4.33% | inactive | inactive | -16.3% |  | inactive | inactive |  |  |  |  |  | 
11 | O=c1cc[nH]c(=S)[nH]1 | inactive | inactive | inactive | inactive | 1.22% | inactive | inactive | -6.83% | -2.25% | inactive |  |  |  |  |  |  | 
12 | Cc1cc(CC(=O)O)n(C)c1C(=O)c1ccc(Cl)cc1 | inactive | inactive | inactive | inactive |  | inactive |  | -2.26% and -15.1% | -0.54% |  |  | inactive |  | -1.31 |  |  | 
13 | CC1(C)OC(=O)NC1=O | inactive | inactive | inactive | inactive | 4.73% | inactive | inactive | 1.34% | 3.48% | inactive |  |  |  |  |  |  | 
14 | O=S(=O)(O)c1cc(I)c(O)c2ncccc12 | inactive | inactive | inactive | inactive | 1.34% | inactive | inactive | -3.56% | -0.492% | inactive |  |  |  |  |  |  | 
15 | O=C(O)CC(O)C(=O)O (stereo unspecified) | inactive | inactive | inactive | inactive | -10.5% | inactive | inactive | 15.7% | 4.82% | inactive |  |  |  |  |  |  | 
16 | Cc1ccc(C(C)C)cc2c(C)ccc1-2 | inactive | inactive | inactive |  | 3.16% | inactive |  | -19.4% |  |  | inactive |  |  | -2.06 |  |  | 
17 | CCCn1cnc2c1c(=O)n(CCCCC(C)=O)c(=O)n2C | inactive | inactive | inactive | 15.1 µM (active) | -5.12% |  |  | 4.64% | -3.42% |  |  |  | -11.1 | -0.92 |  |  | 
18 | CCCCN(CCCC)CCCOC(=O)c1ccc(N)cc1 | inactive | inactive | inactive |  |  | inactive |  | -15.2% |  |  | inactive | inactive |  | -1.28 |  |  | 
19 | Oc1ccc(C(O)CNCCCCCCNCC(O)c2ccc(O)c(O)c2)cc1O (stereo unspecified) |  |  | 11.2 µM (active) | 16.9 µM (active) | -1.96% | inactive | inactive | 1.48% | 0.438% | inactive |  |  |  |  |  |  | 
20 | Oc1cccc(O)c1 | inactive | inactive | inactive | inactive | -6.09% | inactive | inactive | -21.4% |  | inactive | inactive |  |  |  |  |  | 
21 | NC(N)=NCCC[C@H](N)C(=O)O |  |  |  |  |  |  | inactive |  |  | inactive [at 4.96 µM] | inactive | inactive | -4.96 |  |  |  | 
22 | O=C1O[C@H]([C@@H](O)CO)C(O)=C1O | inactive | inactive | inactive | inactive | 0.399% | inactive | inactive |  |  | inactive | inactive |  |  |  |  |  | 
23 | CCC(=O)c1ccc(O)cc1 | inactive | inactive | inactive | inactive | 4.24% | inactive | inactive |  |  | inactive | inactive |  |  |  |  |  | 
24 | COc1ccccc1O | inactive | inactive | inactive | inactive | 3.64% |  |  | -18.3% and -7.82% | -2.65% |  |  |  | -17.2 | 3.89 |  |  | 
25 | CC1CC(OC(=O)C(O)c2ccccc2)CC(C)(C)N1C (stereo unspecified) |  |  |  |  | -13.8% | inactive |  |  |  |  | inactive |  |  | 1.05 |  |  | 
26 | Cc1ccc2nc(N)[nH]c(=O)c2c1Sc1ccncc1 | 7.08 µM (active) |  | 2 µM (active) |  | -27% and -23.5% |  |  | -5.1% |  |  |  |  |  |  | 8.2 µM (active) | 1.33 µM (active) and 2.59 µM (active) | 2.37 µM (active) and 6.51 µM (active)
